Data on 10 compounds can be found in PubChem BioAssay (EPA / NIEHS).

Records with an inconclusive call do not appear. Active and inactive are the calls of the source. The calls were made as follows: active = hit-call score of the fitted dose curve at least 0.9, where 1 is the maximum; inconclusive = response in the unintended direction; inactive = score below 0.9.

human Beta-secretase (BACE), BACE1 (gene 23621), sequence (P56817 whole entry, looked up): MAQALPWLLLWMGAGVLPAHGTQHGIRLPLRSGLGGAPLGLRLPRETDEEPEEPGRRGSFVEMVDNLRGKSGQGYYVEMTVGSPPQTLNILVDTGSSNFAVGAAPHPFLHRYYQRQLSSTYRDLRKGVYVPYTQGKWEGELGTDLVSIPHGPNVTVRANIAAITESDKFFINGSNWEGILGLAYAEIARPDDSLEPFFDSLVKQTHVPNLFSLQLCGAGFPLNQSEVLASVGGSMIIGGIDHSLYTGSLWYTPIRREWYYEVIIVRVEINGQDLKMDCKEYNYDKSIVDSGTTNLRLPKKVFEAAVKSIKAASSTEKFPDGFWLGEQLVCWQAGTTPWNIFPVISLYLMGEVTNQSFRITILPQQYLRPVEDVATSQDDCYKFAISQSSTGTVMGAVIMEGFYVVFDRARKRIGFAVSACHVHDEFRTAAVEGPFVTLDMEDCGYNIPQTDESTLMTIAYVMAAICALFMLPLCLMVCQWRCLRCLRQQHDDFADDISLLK
human Caspase 2 (CASP2), CASP2 (gene 835), sequence (P42575 whole entry, looked up): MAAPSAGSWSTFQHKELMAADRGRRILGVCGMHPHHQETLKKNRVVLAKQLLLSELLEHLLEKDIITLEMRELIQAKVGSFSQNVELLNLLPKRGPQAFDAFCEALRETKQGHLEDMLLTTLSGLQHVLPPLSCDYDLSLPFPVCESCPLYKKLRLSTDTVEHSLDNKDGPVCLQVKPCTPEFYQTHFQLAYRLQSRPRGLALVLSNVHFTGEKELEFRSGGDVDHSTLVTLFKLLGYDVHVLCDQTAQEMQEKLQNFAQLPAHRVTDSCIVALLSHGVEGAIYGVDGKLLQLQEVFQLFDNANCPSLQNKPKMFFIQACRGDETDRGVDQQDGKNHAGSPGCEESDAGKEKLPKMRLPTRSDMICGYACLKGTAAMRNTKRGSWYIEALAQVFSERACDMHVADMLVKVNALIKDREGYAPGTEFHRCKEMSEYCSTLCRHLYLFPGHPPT

The target in one test is human Caspase 2 (CASP2), CASP2 (gene 835) (UniProt P42575). Kind of test: NVS_ENZ_hCASP2: NovaScreen (NVS) Enzymatic Assay for human Caspase 2 (CASP2) (AID 2283135). Put shortly:
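Single-point duplicate testing at 25 uM preceded concentration series topping at 50 uM. Activity of the recombinant E. coli-derived protease was followed by fluorescent substrate cleavage 1 h post-dosing, relative to DMSO.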
Regarding `CCCCN(CCCC)SN(C)C(=O)Oc1cccc2c1OC(C)(C)C2`, the compound was classed as inactive.
`COCCOCCO`: the call was inactive.
On the same count and under the same terms, in the case of `CC(Cl)(Cl)C(=O)O` it was “inactive”; in that of `CCOP(=S)(OCC)SCSCC`, “inactive”.

The target in a further test is human AKT serine/threonine Kinase 1 (AKT1), AKT1 (gene 207) (UniProt P31749). Description: NVS_ENZ_hAKT1: NovaScreen (NVS) Enzymatic Assay for human AKT serine/threonine Kinase 1 (AKT1) (AID 2283138). As to the method: NVS_ENZ_hAKT1 is a biochemical, single-readout assay that uses extracted gene-proteins in a cell-free assay. Measurements were taken 1 hour after chemical dosing in a 384-well plate.NVS_ENZ_hAKT1 is one of one assay component(s) measured or calculated from the NVS_ENZ_hAKT1 assay. It is designed to make measurements of enzyme activity, a form of enzyme reporter, as detected with fluorescence intensity signals by Fluorescence and electrophoretic mobility shift technology.Data from the assay component NVS_ENZ_hAKT1 was analyzed into 1 assay endpoint. This assay endpoint, NVS_ENZ_hAKT1, was analyzed in the positive analysis fitting direction relative to DMSO as the negative control and baseline of activity. Using a type of enzyme reporter, loss-of-signal activity can be used to understand changes in the enzymatic activity as they relate to the gene AKT1. Furthermore, this assay endpoint can be referred to as a primary readout, because this assay has produced multiple assay endpoints where this one serves a enzymatic activity function. To generalize the intended target to other relatable targets, this assay endpoint is annotated to the kinase intended target family, where the subfamily is serine/threonine kinase.
human AKT serine/threonine Kinase 1 (AKT1), AKT1 (gene 207), sequence (P31749 whole entry, looked up): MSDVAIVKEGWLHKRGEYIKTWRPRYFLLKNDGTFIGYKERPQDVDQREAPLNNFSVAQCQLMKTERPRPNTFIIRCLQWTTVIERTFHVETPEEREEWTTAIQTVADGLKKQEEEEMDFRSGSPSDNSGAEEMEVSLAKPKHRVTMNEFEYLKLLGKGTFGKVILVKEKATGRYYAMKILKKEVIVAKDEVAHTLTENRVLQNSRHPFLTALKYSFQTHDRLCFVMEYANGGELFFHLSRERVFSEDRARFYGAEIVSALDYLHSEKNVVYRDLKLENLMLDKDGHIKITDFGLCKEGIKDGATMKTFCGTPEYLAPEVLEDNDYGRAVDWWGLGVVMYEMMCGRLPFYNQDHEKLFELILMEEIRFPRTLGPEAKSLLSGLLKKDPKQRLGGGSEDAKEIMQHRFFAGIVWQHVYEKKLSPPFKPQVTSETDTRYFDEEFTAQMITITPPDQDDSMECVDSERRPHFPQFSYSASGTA
Binding assays used specific radioligands (tritiated, iodinated) with non-radioactive competitive displacement ligands in agonist or antagonist protocols (as indicated) and various reference compounds and inhibitors to titrate specific binding to receptors and transporters. Most enzyme assays (CYPs, kinases, phosphatases, proteases, HDACs) used recombinant protein and specific substrates (fluorescence mostly, some colorimetric and radioactive) and inhibitors, followed by a biochemical separation of substrate and product. All assays for the biochemical HTS were initially run in duplicate at a single concentration (10 uM for CYP450 assays and 25 uM for all others). Assay-chemical combinations meeting a pre-defined threshold (e.g., 30% inhibition and other criteria defined below) were then run in singleton concentration-response format with maximum concentration of 20 uM for CYPs and 50 uM for all others. Each assay was run with positive and negative controls, and concurrent controls on every plate. The follow-up (secondary) screen tested active chemical-pairs in concentration series, as well as a few additional assays not tested in the primary screen, some selected negative inactives, and several cases re-run in the concentration series for confirmatory purposes.
With `Cc1cccc(N)c1`, the outcome was inactive.
For the compound `CC(C)(C)OOC(C)(C)C`, the compound was called inactive.
On to `CCOP(=S)(Oc1ccc([N+](=O)[O-])cc1)c1ccccc1` (stereo unspecified), for which the call was inactive.
Take `CCOP(=S)(OCC)SCSCC`: the result was inactive.

Another test concerns the target human Beta-secretase (BACE), BACE1 (gene 23621) (UniProt P56817). Kind of test: NVS_ENZ_hBACE: NovaScreen (NVS) Enzymatic Assay for human Beta-secretase (BACE) (AID 2283140).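 Also: hits are inhibitors that reduce fluorescent substrate signal versus DMSO.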 The method, then:
NVS_ENZ_hBACE is a biochemical, single-readout assay that uses extracted gene-proteins from SF9 in a cell-free assay. Measurements were taken 1 hour after chemical dosing in a 96-well plate.NVS_ENZ_hBACE is one of one assay component(s) measured or calculated from the NVS_ENZ_hBACE assay. It is designed to make measurements of enzyme activity, a form of enzyme reporter, as detected with fluorescence intensity signals by Fluorescence technology.Data from the assay component NVS_ENZ_hBACE was analyzed into 1 assay endpoint. This assay endpoint, NVS_ENZ_hBACE, was analyzed in the positive analysis fitting direction relative to DMSO as the negative control and baseline of activity. Using a type of enzyme reporter, loss-of-signal activity can be used to understand changes in the enzymatic activity as they relate to the gene BACE1. Furthermore, this assay endpoint can be referred to as a primary readout, because […]. To generalize the intended target to other relatable targets, this assay endpoint is annotated to the protease intended target family, where the subfamily is aspartate protease.
Binding assays used specific radioligands (tritiated, iodinated) with non-radioactive competitive displacement ligands in agonist or antagonist protocols (as indicated) and various reference compounds and inhibitors to titrate specific binding to receptors and transporters. Most enzyme assays (CYPs, kinases, phosphatases, proteases, HDACs) used recombinant protein and specific substrates (fluorescence mostly, some colorimetric and radioactive) and inhibitors, followed by a biochemical separation of substrate and product. All assays for the biochemical HTS were initially run in duplicate at a single concentration (10 uM for CYP450 assays and 25 uM for all others). […] Each assay was run with positive and negative controls, and concurrent controls on every plate. […]
On to `NNC(N)=S`, for which the result was inactive.
`CCCN(CCC)c1c([N+](=O)[O-])cc(C(C)C)cc1[N+](=O)[O-]`: the call was inactive.
Turning to `O=P(OCC(Br)CBr)(OCC(Br)CBr)OCC(Br)CBr` (stereo unspecified), the AC50 is 14.3 µM (active).
